# Source: PubChem BioAssay (NCI)
# The panel holds about 83,000 compounds, 20% with a hit somewhere; the sample as a whole holds those more often.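 Note: values are percent growth. 100 is the growth of untreated cells, values between 100 and 0 indicate rising inhibition; between -100 and 0 indicates cell death.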 Activity calls are given as the source filed them. How the source made its calls: active means growth percent below 10; inactive means the rest.
# Test system: 786-0 renal
# Assay: NCI-60 one-dose screen, 48 h (100 = growth as untreated, 0 = no growth, -100 = all killed)
# Conditions: 10 µM unless noted
row,SMILES,growth
1,Cc1ccc(C2CC(c3nc(-c4ccc(Cl)cc4)oc3C)=NN2C(=O)c2ccncc2)cc1 (stereo not given),79.5% (inactive)
2,CSc1nc(C)c([N+](=O)[O-])c(N)n1,103% (inactive)
3,[2H]C([2H])([2H])Oc1ccc(F)cc1/C=C/C(=O)/C=C(O)/C=C/c1cc(F)ccc1OC([2H])([2H])[2H],99.7% (inactive)
4,COc1ccc(-c2nc3c(N)c(CO)cnc3s2)cc1,95% (inactive)
5,O=S(=O)(NCCNc1nccc(-c2c(-c3ccc(F)c(O)c3)nc3sccn23)n1)c1ccc(F)cc1,38.1% (inactive)
6,CCOC(=O)c1cnc2c(N=Nc3ccc(OC)cc3)c(N)nn2c1N,104% (inactive)
7,COc1ccc(-c2nn(-c3ccccc3)cc2/C=C/C(=O)NNC(=O)Nc2ccc(C)cc2)cc1,101% (inactive)
8,Oc1ccc(/C=C/c2ccc(O)cc2)cc1,24.3% (inactive)
9,O=[N+]([O-])c1ccc(-c2cn3nc(-c4c[nH]c5ccccc45)sc3n2)cc1,103% (inactive)
10,Oc1c(CN2CCOCC2)cc(COCc2ccccc2)c2cccnc12,32.6% (inactive)
11,CCOC(=O)CC1CSC(Nc2ccccc2)=N1 (stereo not given),98.7% (inactive)
12,CCc1n(Cc2ccc3ccccc3n2)cc[n+]1Cc1ccc2ccccc2n1,77.6% (inactive)
13,O=P(O)(O)OCC1OC(n2cnc3c(NCc4ccco4)ncnc32)C(O)C1O (stereo not given),10.5% (inactive)
14,COc1ccc(C2=CC(c3cc(OC)c(OC)c(OC)c3)n3ncnc3N2)cc1 (stereo not given),17.9% (inactive)
15,C/C=C(\C)C(=O)N[C@H]1C(O)C[C@]2(C)C3CC[C@@]4(C)C(CC[C@@H]4C(C)N(C)C)C3CCC2C1O (stereo not given in full),68.4% (inactive)
